What all share (experiment): NCI-60 one-dose screen, 48 h (100 = growth as untreated, 0 = no growth, -100 = all killed)
Settings in all cases: 10 µM unless noted

Test [1] relates to DU-145 prostate.
The test system of test [2] is K-562 leukemia.
For test [3], the system named is MALME-3M melanoma.
The test system of test [4] is MDA-MB-231 breast.
Test [5] concerns RXF 393 renal.
Test [6] has as its system SF-268 CNS.
The test system of test [7] is SF-295 CNS.
The subject of test [8] is SF-539 CNS.
The test system of test [9] is UACC-257 melanoma.
For test [10], the system named is M14 melanoma.
For test [11], the system named is HCT-15 colon.
In test [12] the test system is HT29 colon.
Test [13] has as its system SNB-75 CNS.
For test [14], the system named is SNB-19 CNS.
In test [15] the test system is U251 CNS.
Test [16] concerns PC-3 prostate.
Test [17] relates to SK-MEL-5 melanoma.
The test system of test [18] is UACC-62 melanoma.
Test [19] concerns LOX IMVI melanoma.
Test [20] deals with SK-MEL-28 melanoma.

Drawing on PubChem BioAssay (NCI), this text covers growth for 7 molecules.

Molecules are shown by their SMILES. Compounds without any hit were thinned out: in the full panel of roughly 83,000, 20% have a hit.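 Method: cells in 96-well plates; compound added at one concentration; 48 h incubation; percent growth measured; values under 10 scored active.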 A number with no mark means an inactive call. Calls of active or inactive are those of the source.

For the molecule `N#Cc1c(-c2ccc(Cl)cc2)nc2c(c(-c3ccccc3)nn2-c2ccccc2)c1-c1ccc(O)cc1`, the growth in [1] is 50.8%; in test [2] it was 8.36% (active); in test [3] it was 61.5%; in test [4], 36.5%; in test [5] it was -27% (active); in test [6] it was 46.6%. Besides, the growth in test [7] is 1.71% (active); in test [8], 11.2%; in [9], 85.2%; in test [10], 38.3%; in test [11], 27.2%; in test [12] it was 91.8%. In addition, the growth in test [13] was 42.6%; in test [14] it was 65%; in test [15], 34%; in test [16] it was 12%; in test [17] it was 56.3%; in [18], 53.6%. In addition, the growth in test [19] is 26.5%; in test [20] it was 56.4%.

In the case of `CNc1nc2c(s1)C(c1cccc(F)c1)CC(=O)N2` (stereo not given), the growth is 106% in test [1]; 95.6% in [2]; 110% in [3]; 104% in test [4]; 93.9% in [5]; 94.1% in test [6]. Moreover, the growth in test [7] was 104%; in test [8] it was 92%; in [9], 107%; in test [10], 106%; in test [11], 104%; in test [12], 104%. Moreover, the growth in test [13] was 76.8%; in [14], 92.8%; in test [15], 94.6%; in [16], 98.5%; in test [17], 101%; in test [18] it was 92.3%. In addition, the values for the growth in [19] and in test [20] were 98.4% and 103%, respectively.

In the case of `O=C1CN(CCN2CC(=O)N(Cc3ccccc3)C(=O)C2)CC(=O)N1Cc1ccccc1`, the growth in [1] is 117%; in [2], 107%; in [3] it was 103%; in test [4], 102%; in test [5] it was 108%; in test [6], 103%. The growth was 109% in test [7]; 115% in test [8]; 98.4% in [9]; 109% in [10]; 113% in [11]; 108% in test [12]. The growth in [13] was 88%; in [14], 107%; in test [15], 100%; in test [16], 93.9%; in [17] it was 100%; in test [18], 103%. Besides, the growth is 96.3% in [19] and 107% in test [20].

For `COc1ccc(/C=C2\Oc3cc(OCCN4CCC(Cc5ccccc5)CC4)ccc3C2=O)cc1OC`, the growth in test [1] is 82.5%; in test [2] it was 7.36% (active); in test [3] it was 52.7%; in [4] it was 53.5%; in test [5], 48%; in [6], 79.8%. The growth in test [7] was 82.6%; in [8] it was 83%; in test [9] it was 73.3%; in [10], 30.2%; in [11], 33.5%; in test [12], 21.7%. The growth in test [13] is 80.8%; in [14], 92.6%; in test [15], 70.9%; in test [16], 78.1%; in [17], 42.7%; in test [18] it was 74.4%. Moreover, the figures for the growth in test [19] and in test [20] were 7.25% (active) and 81.5%, respectively.

On to `COc1cccc(Oc2ccccc2NC(=O)CNC(=O)c2cccc3ccccc23)c1`, for which the growth is 5.14% [5 µM] (active) in test [1]; 11.8% [5 µM] in test [2]; 51.3% [5 µM] in test [3]; 7.29% [5 µM] (active) in [4]; 52.4% [5 µM] in test [5]; 34.6% [5 µM] in [6]. The growth in test [7] was 14.6% [5 µM]; in test [8], -7.85% [5 µM] (active); in [9] it was 83.6% [5 µM]; in test [10], -6.36% [5 µM] (active); in test [11] it was 17.8% [5 µM]; in test [12], 6.01% [5 µM] (active). Moreover, the growth is 28% [5 µM] in [13]; 41.7% [5 µM] in [14]; 23.2% [5 µM] in [15]; 26.2% [5 µM] in test [16]; 11.7% [5 µM] in test [17]; 16.1% [5 µM] in test [18]. Moreover, the growth in [19] was 26.1% [5 µM]; in [20] it was 57.5% [5 µM].

In the case of `COc1cc2cc(Oc3ccc(NC(=O)Nc4ccc(Cl)c(Cl)c4)cc3)c(C)nc2cc1OCCN1CCOCC1`, the growth is 99.6% in test [1]; 39.2% in test [2]; 92.2% in [3]; 97.1% in [4]; 84% in test [5]; 94.3% in test [6]. In addition, the growth was 80.1% in [7]; 93.6% in test [8]; 74.3% in test [9]; 101% in test [10]; 88.9% in test [11]; 90.1% in test [12]. Also, the growth in test [13] is 92.9%; in [14], 90.5%; in test [15] it was 96.6%; in test [16], 76.7%; in test [17] it was 50.8%; in test [18], 77.8%. Further, the growth is 93.5% in test [19] and 101% in test [20].

As for `Cc1cc(=O)oc2cc(OC(=O)N3CCN(C)CC3)ccc12`, the growth in [1] is 110%; in test [2], 90.3%; in [3], 103%; in test [4], 104%; in test [5], 121%; in test [6], 101%. The growth in test [7] is 104%; in test [8], 96.3%; in test [9], 106%; in test [10], 95.5%; in [11], 99.4%; in [12], 114%. Also, the growth was 73.1% in [13]; 100% in [14]; 107% in [15]; 96.7% in test [16]; 102% in test [17]; 97.6% in [18]. Moreover, the values for the growth in [19] and in test [20] were 95.1% and 101%, respectively.
